# FBPA Giardia inh – blocks Giardia fructose-bisphosphate aldolase activity; purified Giardia FBPA; Potency, µM (series often up to 59.6 µM), inactives show at the top dose activity, negative = inhibition, hits mostly inhibitors; hit rate 0.71% among 290,000; note: nearly all actives have a fitted effect of over 55% in size
# Target sequence (A8B2U2 whole entry, looked up): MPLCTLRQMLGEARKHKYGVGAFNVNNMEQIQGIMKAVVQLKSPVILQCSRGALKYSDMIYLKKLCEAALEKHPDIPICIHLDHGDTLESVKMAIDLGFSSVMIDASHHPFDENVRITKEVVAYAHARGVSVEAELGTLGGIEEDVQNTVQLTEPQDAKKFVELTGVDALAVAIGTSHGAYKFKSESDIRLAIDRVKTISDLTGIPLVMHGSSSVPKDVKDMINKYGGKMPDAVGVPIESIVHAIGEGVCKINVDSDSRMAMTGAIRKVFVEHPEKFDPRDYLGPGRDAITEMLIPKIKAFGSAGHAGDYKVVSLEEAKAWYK
#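 40 nM FBPA preincubated 10 min at RT with compound (up to 57.5 uM final), then substrate plus GAPDH/TPI/NAD/arsenate coupling and diaphorase/resazurin added. Fluorescence read after 20 min at RT, 525/598 nm.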
# AmpC inh no detg – AmpC beta-lactamase inhibition without detergent. P00811. AmpC nitrocefin hydrolysis, absorbance 480 nm, 0.0001% Triton. Potency, µM (highest dose often 57.1 µM), inactives show top-dose activity change, negative = inhibition, usual class: inhibitors. hit rate 0.52% among 330,000. AID 485341;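 note: plate controls were no compound for no effect and no enzyme for full effect; nearly all actives have a fitted effect of over 20% in size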
#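 20 mM phosphate pH 7.0 + 0.01% (detergent screen) or 0.0001% Triton X-100; 5.3 nM AmpC reagent; cpd preinc 15 min RT; nitrocefin (800 uM stock) to start; A480 q20 s × 4 min; Activity was normalised to no-enzyme and no-compound control wells.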
# Sm TGR block – blocks Schistosoma mansoni thioredoxin glutathione reductase; Potency, µM (doses to about 114 µM), for the others: at the top dose activity change, negative = inhibition, actives largely listed as inhibitors; hit rate 3% among 360,000; purified TGR, DTNB reduction, TNB absorbance 405 nm; Q962Y6; note: nearly all actives have a fitted effect of over 60% in size
#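 TGR 20 nM + NADPH 100 uM (dispensed conc.), cpd preinc 15 min RT; start with NADPH (500 uM addition) then DTNB (15 mM addition). Kinetic TNB absorbance, 405 nm filter. Four-parameter Hill fit across titration.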
# AmpC detergent – inhibitors of E. coli AmpC beta-lactamase with detergent; P00811; AmpC hydrolysis of nitrocefin, absorbance 480 nm, 0.01% Triton; Potency, µM (titrated, usually from 114 µM), for inactives: top-dose activity change, negative = inhibition, most hits filed as inhibitors; hit rate 0.041% among 370,000; AID 485294;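 note: 0% = no-compound wells and -100% = no-enzyme wells; nearly all actives have a fitted effect of over 25% in size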
#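 AmpC (5.3 nM in the dispensed reagent) in 20 mM phosphate pH 7.0 with 0.01% (detergent screen) or 0.0001% Triton X-100 was preincubated with compounds for 15 min at room temperature. Nitrocefin was then added from an 800 uM solution, and hydrolysis was followed at 480 nm.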
# * marks the source's active call; other numbers are inactive results; ? = inconclusive; . = no result given; ! = not active in a repeat. Compounds with a hit are over-represented: about 3.6% of the library has one in this group of screens. Calls come from the whole dose curve; as a rule, active = well fitted curve in the direction sought with a large enough effect; inconclusive = small, poorly fitted or top-dose-only effect, or another doubt; inactive = no such curve, though single readings can be large; an effect the other way counts as inactive or inconclusive. Unless noted, % is set by controls: 0 for no effect and ±100 for the full control effect; potency is the fitted concentration of half-maximal effect.
SMILES,FBPA Giardia inh,AmpC inh no detg,Sm TGR block,AmpC detergent
OC1=C(O)c2nc3ccccc3nc21,11%,-7%,7%,1%
COc1cccc(NC(=O)NC(C)C2CC3CCC2C3)c1 (configuration not stated),-5%,-32%,6%,4%
CCn1c(SCC(=O)c2cccs2)nnc1-c1ccco1,-11%,-14%,45µM*,-4%
CN(Cc1cccs1)C(=O)c1ccc(Cl)c(S(=O)(=O)N2CCCCCC2)c1,.,-7%,.,.
Cc1ccc2cc(/C=C/C(=O)c3ccco3)c(Cl)nc2c1,0%,-23%,8.9µM*,4%
O=C(CN1C(=O)NC2(CCCC2)C1=O)Oc1ccc2ccc(=O)oc2c1,.,-20%,56µM*,-14%
CCC(C)c1ccc(NC(=O)C2=CC=CN3CCS(=O)(=O)N=C23)cc1 (configuration not stated),.,56%,-22%,1%
S=C(NCCc1ccncc1)Nc1cccc2ccccc12,-1%,-8%,14µM*,-2%
O=C1C=C(Nc2ccc(O)cc2)C(=O)c2ccccc21,?,-26%,?,?
Cc1cc(NC(=O)CSc2nnc(-c3ccco3)n2C)no1,.,-10%,-28%,-1%
O=[N+]([O-])c1ccc(/C=[N+](\[O-])[C@@H]2CCCC[C@@H]2/[N+]([O-])=C/c2ccc([N+](=O)[O-])o2)o1,-28%,-7%,3.5µM*,3%
Cc1cc(/C=N/NC(=O)c2ccc(O)cc2)c(C)n1CC(C)C,2%,-57%,-24%,-2%
CC1CC(C)CN(C(=O)Cn2c(=O)n(CCCCC(=O)NC3CCCC3)c(=O)c3ccccc32)C1 (configuration not stated),5%,-23%,28µM*,?
CCC(C)N(CC(=O)Nc1cccc(C)c1C)C(=O)CCl (configuration not stated),-1%,-7%,20µM*,-13%
COc1ccc(C(CC(=O)NCc2ccc(Cl)cc2)N2Cc3ccccc3C2=O)cc1OC (configuration not stated),.,.,3%,9%
CCOc1ccc(NC2C=CS(=O)(=O)C2)cc1 (configuration not stated),?,-19%,28µM*,-5%
CCOC(=O)CNC(=O)CSc1nnc(-c2ccccc2)n1Cc1ccco1,-5%,-6%,20µM*,0%
Cc1nc(N2CCN(C)CC2)c2sc(=S)n(-c3ccccc3)c2n1,9%,-11%,0%,-9%
COc1ccc(/C=N/n2cnc3c([nH]c4ccccc43)c2=O)cc1COc1ccccn1,?,-25%,1%,?
FC(F)(F)c1ccnc(NCc2ccc(Cl)cc2)n1,-1%,-21%,0%,-21%
O=C(CSCc1c(Cl)cccc1Cl)NN=C1CCCC1,-4%,-36%,0%,8%
Cc1cccc(NS(=O)(=O)c2ccc(OCC(=O)N3CCCC3)cc2)c1,.,0%,2%,-2%
CCN(CC)CCNC(=O)c1cccc(NC(=O)C(=O)c2ccccc2NC(C)=O)c1,4%,-18%,0%,-16%
Cc1cc(NS(=O)(=O)c2ccc(NC(=S)NC(=O)c3ccncc3)cc2)no1,-8%,-19%,?,2%
CCOC(=O)N1CCN(c2c(F)cc3[nH]c(=S)[nH]c3c2Br)CC1,6%,28µM*,8%,-1%
SMILES,FBPA Giardia inh,AmpC inh no detg,Sm TGR block,AmpC detergent
O=c1[nH]c(=O)n(-c2ccc(F)cc2)c2c1C(C(F)(F)F)(C(F)(F)F)N=C(c1ccc(F)cc1)N2,7%,-19%,-9%,-8%
Cc1cc(C)n(-c2nc3ccccc3s2)n1,0%,1%,15%,10%
COc1ccc(CCNC(=O)C(=O)NCC(c2ccc3c(c2)OCO3)N2CCOCC2)cc1OC (configuration not stated),.,.,0%,-1%
COc1ccc(-c2cn3c(n2)sc2cc(C(=O)NCC(C)c4ccccc4)ccc23)cc1 (configuration not stated),.,.,79µM*,1%
CCCCCOc1ccc(/C=C/C(=O)Nc2sc(C(C)=O)c(C)c2C(=O)OCC)cc1OC,.,.,11%,12%
O=C(O)CCc1ccc(-c2ccc(F)cc2)n1CC1CCCO1 (configuration not stated),4%,-14%,?,0%
COc1ccc2[nH]c(=O)c(CN(C(=O)c3ccco3)C(C)C)cc2c1,-1%,-31%,2%,-10%
O=C(c1cc2ccc([N+](=O)[O-])cc2oc1=O)N1CCOCC1,0%,7%,-1%,-4%
Oc1ccc(Nc2nc3ccccc3n3cnnc23)cc1,.,.,?,14%
CN(C(=S)NC(=O)c1ccc(Cl)cc1)C1CCCCC1,18%,-34%,79µM*,?
Cc1ccccc1N(C)S(=O)(=O)c1nnc(NC(=O)c2ccco2)s1,10%,?,25µM*!,-3%
NS(=O)(=O)c1ccc(N2N=C(c3ccc(Br)cc3)CC2c2ccc(F)cc2)cc1 (configuration not stated),-12%,5.6µM*,-3%,0%
O=C(NC(=S)NC1CCCCC1)c1ccccc1,.,-19%,1µM*,3%
CCOC(=O)c1c(NC(=O)CCS(=O)(=O)c2ccccc2)sc2c1CC(C)(C)NC2(C)C,.,45%,40µM*,-6%
CCCSc1nc(-n2ncc(C#N)c2N)c2c3c(sc2n1)CCC(C)C3 (configuration not stated),-5%,2µM*,2%,-9%
CC1=C(C(=O)Nc2ccccc2)C(c2ccc[nH]2)n2ncnc2N1 (configuration not stated),.,-40%,28µM*,-1%
O=S(=O)(Nc1cccc2cccnc12)c1ccccc1O,20µM*,.,.,.
CC(C)(C)c1ccc(C(=O)Nc2nnc(C3=COCCO3)o2)cc1,.,-42%,-2%,-11%
CSc1ccccc1NC(=O)CN(C)Cc1c(O)ccc2ccccc12,-25%,-41%,0.79µM*,-14%
Cc1ccc(NC2=CC(c3ccccc3F)N(c3ccc(C)cc3)C2=O)cc1 (configuration not stated),.,.,?,0%
CC(C)c1ccc(NC(=O)c2cc(S(=O)(=O)N3CCCCC3)c[nH]2)cc1,-14%,-21%,-4%,-13%
Cc1ccc(-c2csc(Nc3ccc(S(N)(=O)=O)cc3)n2)o1,-19%,-55%,1.8µM*,2%
COc1ccc(NC(=S)NCCc2ccccc2)c(OC)c1,-2%,-17%,-4%,3%
CC(NC(=O)/C=C/c1ccco1)c1nc2ccccc2n1Cc1c(Cl)cccc1Cl (configuration not stated),2%,-39%,25µM*,-14%
CN(Cc1ccco1)c1ncnc2ccc(-c3ccccc3Cl)cc12,-8%,-10%,-7%,-4%
COc1ccc2cc(OCC(=O)NNC(=O)Nc3ccc(C(C)=O)cc3)ccc2c1,.,-51%,-18%,-2%
CC(C)N(C(=O)[C@H]1C[C@H](CC(=O)NCCCn2ccnc2)C(=O)N2CCc3c([nH]c4ccc(Cl)cc34)[C@]12C)C(C)C,.,271%,.,.
